Measured values reported in PubChem BioAssay AID2685 (National Center for Advancing Translational Sciences (NCATS), 2010).
Among all 320,000 compounds or so, about 2,100 (0.66%) were called active. Another 53% or so got no clear call; they are omitted. The call rests on the fitted dose curve; in most records, active means well fitted inhibition curve with a large enough effect in the signal ratio, with a control signal flat (not every such curve was filed as active); inconclusive means small, poorly fitted or top-dose-only effect, or effect the other way, or a change in a side signal; inactive means flat fitted curve, though single readings scatter; the % refers to the signal ratio. Many of the other results were omitted from the sample, so actives are more common in it than they were.
Potency means the concentration at half of the fitted maximal effect.

Test: qHTS Assay for Lipid Storage Modulators in Drosophila S3 Cells;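 on cell number change: cells counted by Cell Tracker Red CMTPX staining in the red channel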
Conditions: BODIPY lipid droplet fluorescence, 18-24 h, cells fed with added oleic acid; cell number change: measured here: cell count max response; series mostly up to 46.1 µM
In short: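 Drosophila S3 cells got compounds at several concentrations plus oleic acid (400 uM solution). Laser-scanning cytometry with 488 nm excitation read lipid droplets at 500-530 nm and cells at 575-640 nm. Percent activity was relative to 20 uM Triacsin C.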
For `CC(C)(C)NC(=O)/C=C/c1cccc(C(F)(F)F)c1`, the Potency was “inactive” and the cell number change was -3.06%.
For `CS(=O)(=O)N(CC(=O)N1CCN(c2ccccc2F)CC1)C1CCCCC1`, the Potency was “inactive” and the cell number change was -9.38%.
With `Cc1cccn2c(=O)c3cc(C(=O)NCCCN4CCCC4=O)n(C)c3nc12` the Potency was “inactive”.
For `O=C(NCCc1nc2ccccc2[nH]1)/C(=C/c1ccco1)NC(=O)c1ccc(Br)o1`, the Potency was “inactive” and the cell number change was -2.37%.
For `Cc1nn(-c2ccccc2)c(Cl)c1/C=C1/C(=N)N2N=C(C(C)C)SC2=NC1=O`, the Potency was “inactive” and the cell number change was 10.8%.
With `COc1ccc2[nH]cc(CCNC(=O)C3CCCCC3)c2c1` the Potency was “inactive” and the cell number change was -11.3%.
With `CCc1ccc(CN(C(=O)c2oc3ccccc3c2C)C2CCS(=O)(=O)C2)cc1` (stereo not given) the Potency was “inactive” and the cell number change was 23.1%.
For `O=C1CC(NS(=O)(=O)c2cc(F)ccc2F)CN1c1ccc2c(c1)OCCO2` (stereo not given), the Potency was “inactive”.
For `CCOc1ccc(S(=O)(=O)NC2CCCCCC2)cc1`, the Potency was “inactive” and the cell number change was 1.37%.
With `O=S(=O)(Nc1ccc(-n2cnnn2)cc1)c1ccc(Cl)cc1` the Potency was “inactive” and the cell number change was -6.89%.
For `Cc1nc2ccccc2c(N)c1C(=O)/C=C/c1ccccc1`, the Potency was 14.6 µM (active) and the cell number change was -20.1%.
For `CCNS(=O)(=O)c1ccc(C(=O)OCc2cc(=O)oc3cc(OC)ccc23)cc1`, the Potency was “inactive” and the cell number change was 12.6%.
For `O=CN1CCN(C(=O)c2ccccc2Cl)CC1`, the Potency was 16.4 µM (active) and the cell number change was -3.9%.
In the case of `CCOc1ccc(S(=O)(=O)NCCc2cn3ccccc3n2)cc1`, the Potency is reported as “inactive” and the cell number change is reported as 6.49%.
With `COc1ccc(/C=C2\SC(=S)N(CCC(=O)N3CCCCC3CCO)C2=O)cc1` (stereo not given) the Potency was 20.6 µM (active) and the cell number change was -3.06%.
For `CNCCCOc1ccc(C)cc1Br`, the Potency was 20.6 µM (active) and the cell number change was -34.9%.
In the case of `O=C(c1cc(C2CC2)nn1-c1ccccc1)N1CCN(S(=O)(=O)c2cccc(F)c2)CC1`, the Potency is reported as “inactive” and the cell number change is reported as 16.5%.
For `Cc1cc(OC(C)C(=O)N2CCN(c3ccccc3)CC2)c2c(C)c(C)c(=O)oc2c1` (stereo not given), the Potency was “inactive” and the cell number change was 5.19%.
For `COC(=O)c1cc(C(=O)N2CCc3ccccc32)cc([N+](=O)[O-])c1`, the Potency was “inactive” and the cell number change was 3.51%.
In the case of `COC(=O)[C@H](CCSC)NC(=O)Nc1ccc(C(C)=O)cc1`, the Potency is reported as “inactive” and the cell number change is reported as 0.814%.
For `NC(=O)N/N=C/C=C/c1ccccc1`, the Potency was “inactive” and the cell number change was -8.08%.
In the case of `CCOC(=O)C1CCN(C(=O)c2ccc(N(C)S(=O)(=O)c3ccc(OC)cc3)cc2)CC1`, the Potency is reported as “inactive” and the cell number change is reported as -4.35%.
With `Cc1oc2c(c1C(=O)NC(Cc1c[nH]c3ccccc13)C(=O)O)CCCC2` (stereo not given) the Potency was “inactive” and the cell number change was 18%.
For `C=CCn1c(SCC(=O)NCc2ccc3c(c2)OCO3)nnc1C1CCCCC1`, the Potency was “inactive” and the cell number change was -24%.
In the case of `CC(=O)N1c2c(cc(Br)cc2S(=O)(=O)NCc2ccc3c(c2)OCO3)CC1C` (stereo not given), the Potency is reported as “inactive” and the cell number change is reported as -27.2%.
For `COc1ccccc1CNS(=O)(=O)c1ccc(-n2cccn2)cc1`, the Potency was “inactive” and the cell number change was -13.2%.
In the case of `CCCC(C)n1[nH]c(=O)cc1N` (stereo not given), the Potency is reported as “inactive” and the cell number change is reported as 0.134%.
For `COc1ccccc1C(=O)Nc1ccc(C(=O)N2CCCCC2)cc1`, the Potency was “inactive” and the cell number change was -10.6%.
For `O=C(CN1CCN(S(=O)(=O)c2ccccc2)CC1)Nc1ccnn1C1CCCC1`, the Potency was “inactive” and the cell number change was -2.45%.
For `CCOc1ccc(NC(=O)CCC(=O)NNC(=O)c2ccco2)cc1`, the Potency was “inactive”.
With `CCC(=O)Nc1ccc(S(=O)(=O)c2ccc(NC(=O)CC)cc2)cc1` the Potency was 10.3 µM (active) and the cell number change was 0.0647%.
For `CC(=O)c1ccc(OC(C)C)c(CC(C(N)=O)C(N)=O)c1`, the Potency was 25.9 µM (active).
For `COC(=O)[C@H]1C2CCC(C(=O)OC)(CC2)[C@H]1C(=O)OC`, the Potency was 1.3 µM (active) and the cell number change was -5.5%.
With `Cc1ccc2c(c1)N(S(=O)(=O)c1ccc3c(c1)NC(=O)CC(=O)N3)CCO2` the Potency was “inactive” and the cell number change was 15%.
With `CN(C)N=C1c2cc(S(=O)(=O)N(C)C)ccc2-c2ccc(S(=O)(=O)N(C)C)cc21` the Potency was “inactive” and the cell number change was -8.49%.
With `CCCS(=O)(=O)C/C(N)=N/OC(=O)c1ccccc1Cl` the Potency was “inactive” and the cell number change was -2.12%.
With `CCOc1cc(/C=N/NC(=O)c2ccccn2)ccc1OC(=O)c1ccc(F)cc1` the Potency was “inactive” and the cell number change was 5.41%.
For `C=CCNC(=S)NNC(=O)c1ccc(Br)cc1`, the Potency was “inactive” and the cell number change was -6.86%.
In the case of `CCN1C(=O)/C(=C\c2ccc(-c3cccc(C(=O)OC)c3)o2)SC1=Nc1ccc(C(=O)O)cc1`, the Potency is reported as 6.51 µM (active) and the cell number change is reported as -21.2%.
For `COc1cccc(CN2CC(C(=O)N3CCOCC3)CCC2=O)c1` (stereo not given), the Potency was “inactive” and the cell number change was -3.29%.
For `CC12CCC(c3c(C(=O)O)nn(-c4ccc(F)cc4)c31)C2(C)C` (stereo not given), the Potency was 16.4 µM (active) and the cell number change was -9.61%.
With `O=[N+]([O-])c1cccc2c(S(=O)(=O)N3CCCCC3)cccc12` the Potency was “inactive” and the cell number change was -7.14%.
In the case of `C/C(=N/NC(=O)CN(c1ccccc1)S(=O)(=O)c1ccccc1)c1ccccc1O`, the Potency is reported as “inactive” and the cell number change is reported as 19.6%.
With `COc1ccccc1/C=C/c1onc(C)c1S(=O)(=O)N1CCC(C(=O)NC2CCCCCC2)CC1` the Potency was “inactive” and the cell number change was -0.659%.
In the case of `CC(C)(C)CNC(=O)[C@]1(C)CCC[C@@]2(C)C3CC[C@@]4(C)C[C@]3(CCC21)CC4=O` (stereo not given in full), the Potency is reported as “inactive” and the cell number change is reported as -13.8%.
With `COc1cc(NC(=O)CSc2nnnn2C2CCCC2)cc(OC)c1` the Potency was “inactive” and the cell number change was 5.13%.
In the case of `S=C(Nc1ccc(Cl)cc1)NN1CCOCC1`, the Potency is reported as “inactive” and the cell number change is reported as -1.28%.
With `COc1cc(S(=O)(=O)NCc2ccccc2)ccc1Br` the Potency was “inactive” and the cell number change was 5.28%.
In the case of `CC(C)NC(=O)[C@]1(C)CCC[C@@]2(C)C3CC[C@@]4(C)C[C@]3(CCC21)CC4=O` (stereo not given in full), the Potency is reported as “inactive” and the cell number change is reported as -16.5%.
With `Cc1cc(C)nc(NC(=O)/C=C/c2cccs2)c1` the Potency was “inactive” and the cell number change was -8.29%.
For `CCOc1ccc(CCNC(=O)CCn2cccc2)cc1OCC`, the Potency was “inactive” and the cell number change was 0.009%.
In the case of `O=C(CCl)Nc1c2c(nn1-c1ccccc1)CSC2`, the Potency is reported as 20.6 µM (active) and the cell number change is reported as -21.4%.
For `CCCCOc1ccc(C(=O)N2CCNC(=O)C2CC(=O)OC(C)C)cc1` (stereo not given), the Potency was “inactive” and the cell number change was 7.09%.
In the case of `COc1ccc(NS(=O)(=O)c2cccc(C(=O)N3CCN(Cc4cc(OC)ccc4OC)CC3)c2)cc1`, the Potency is reported as “inactive” and the cell number change is reported as 1.47%.
With `COc1ccc2[nH]cc(CCNC(=O)Cc3ccc(F)cc3)c2c1` the Potency was “inactive”.
In the case of `COc1ccc(-c2nnnn2C)cc1S(=O)(=O)NCc1ccccc1`, the Potency is reported as “inactive” and the cell number change is reported as -12.1%.
With `CC1Sc2ccc(S(=O)(=O)NCCc3ccc(Cl)cc3)cc2NC1=O` (stereo not given) the Potency was “inactive”.
For `CCCN(CCC)Cc1c(C(=O)N/N=C/c2c[nH]c3ccccc23)nnn1-c1nonc1N`, the Potency was “inactive” and the cell number change was 9.46%.
